# Measurements published in PubChem BioAssay (EPA / NIEHS).
# Results filed as inconclusive are left out. Activity calls are given as the source filed them. Rule for the calls, unless noted: active = hit-call score of the fitted dose curve at least 0.9, where 1 is the maximum; inconclusive = response in the unintended direction; inactive = score below 0.9.
# Key:
# [1] = Tanguay_ZF_120hpf_CIRC_legacy: (Legacy) Oregon State University Tanguay Lab 120 Hour Post-fertilization zebrafish Assay for Circulatory Malformation (AID 2283651)
# Method in brief: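 Binary circulatory-malformation call at 120 hpf via brightfield imaging, relative to DMSO controls. Embryos (5D strain, chorion removed) received static, light-shielded exposure at 28C.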
# [2] = Tanguay_ZF_120hpf_SWIM_legacy: (Legacy) Oregon State University Tanguay Lab 120 Hour Post-fertilization zebrafish Assay for Swim Bladder Malformation (AID 2283654);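 note: swim bladder malformation in each larva scored yes or no under brightfield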
# Method in brief: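 Scoring is binary for swim bladder defects at 120 hpf, by brightfield inspection of zebrafish larvae. Embryos were exposed singly from 6 hpf after pronase dechorionation, at 28C with 0.64% DMSO; mortality excluded scoring.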
# [3] = Tanguay_ZF_120hpf_TRUN_legacy: (Legacy) Oregon State University Tanguay Lab 120 Hour Post-fertilization zebrafish Assay for Truncated Body (AID 2283655)
# Method in brief: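 Binary presence/absence of truncated body is recorded at 120 hpf by brightfield, with non-mortality endpoints skipped after death. Exposure is static from 6 hpf in sealed dark plates at 28C, using dechorionated wild-type zebrafish, 0.64% DMSO.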
# [4] = Tanguay_ZF_120hpf_NC_legacy: (Legacy) Oregon State University Tanguay Lab 120 Hour Post-fertilization zebrafish Assay for Notochord and Tail Malformation (AID 2283656)
# Method in brief: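 Binary notochord-distortion calls, made by brightfield inspection, form the read-out; activity is fitted in the positive direction against DMSO. Exposure ran statically from 6 to 120 hpf at 28C with 0.64% DMSO.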
# [5] = Tanguay_ZF_120hpf_TR_legacy: (Legacy) Oregon State University Tanguay Lab 120 Hour Post-fertilization zebrafish Assay for Touch Response (AID 2283667)
# Method in brief: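 Binary touch-response endpoint in larvae at 120 hpf after static waterborne exposure from embryo stage (28°C, 0.64% DMSO vehicle, 5 uM trimethyltin chloride as positive control); embryos dead at 24 or 120 hpf excluded; fitted as gain versus DMSO.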
# [6] = Tanguay_ZF_120hpf_ActivityScore_legacy: (Legacy) Oregon State University Tanguay Lab 120 Hour Post-fertilization zebrafish Assay Score for Activity (AID 2283742);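 for AC50: dechorionated Tropical 5D wild-type zebrafish embryos held singly per well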
# Method in brief: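 Binary scoring of mortality and morphology by brightfield at 24 and 120 hpf, summarised into one activity score from 18 components relative to DMSO. Wild-type Tropical 5D zebrafish, chorion removed at 4 hpf, static exposure 6–120 hpf, 28 °C.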
# [7] = molecular target: human CYP19A1, CYP19A1 (gene 1588) (UniProt P11511); experiment: NVS_ADME_hCYP19A1: NovaScreen (NVS) CYP450-related Enzyme Activity (ADME) Assay for human CYP19A1 (AID 2283098)
# Chain of human CYP19A1, CYP19A1 (gene 1588) (P11511 whole entry, looked up): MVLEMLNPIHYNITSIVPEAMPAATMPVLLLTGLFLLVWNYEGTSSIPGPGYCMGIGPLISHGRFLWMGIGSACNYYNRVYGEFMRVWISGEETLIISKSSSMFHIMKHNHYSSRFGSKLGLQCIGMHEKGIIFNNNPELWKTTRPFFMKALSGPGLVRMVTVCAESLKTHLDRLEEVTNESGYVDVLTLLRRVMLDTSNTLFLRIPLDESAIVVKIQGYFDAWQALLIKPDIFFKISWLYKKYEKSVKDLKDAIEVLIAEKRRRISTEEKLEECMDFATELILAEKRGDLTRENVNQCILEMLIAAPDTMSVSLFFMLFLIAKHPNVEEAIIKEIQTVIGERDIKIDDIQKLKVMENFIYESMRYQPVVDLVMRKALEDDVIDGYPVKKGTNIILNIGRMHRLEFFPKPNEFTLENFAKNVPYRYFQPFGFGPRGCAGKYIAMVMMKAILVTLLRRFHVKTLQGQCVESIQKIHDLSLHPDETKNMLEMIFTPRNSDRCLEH
# Method in brief: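 Primary testing was in duplicate at a single 10 uM concentration, with actives followed up in concentration-response series. Fluorescence read-out of recombinant enzyme activity at 0.5 h, cell-free. Acetonitrile was the negative-control baseline.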
# [8] = molecular target: sheep Cyclooxygenase-2 (Cox2), PTGS2 (gene 443460) (UniProt P79208); experiment: NVS_ENZ_oCOX2: NovaScreen (NVS) Enzymatic Assay for sheep Cyclooxygenase-2 (Cox2) (AID 2283231)
# Chain of sheep Cyclooxygenase-2 (Cox2), PTGS2 (gene 443460) (P79208 whole entry, looked up): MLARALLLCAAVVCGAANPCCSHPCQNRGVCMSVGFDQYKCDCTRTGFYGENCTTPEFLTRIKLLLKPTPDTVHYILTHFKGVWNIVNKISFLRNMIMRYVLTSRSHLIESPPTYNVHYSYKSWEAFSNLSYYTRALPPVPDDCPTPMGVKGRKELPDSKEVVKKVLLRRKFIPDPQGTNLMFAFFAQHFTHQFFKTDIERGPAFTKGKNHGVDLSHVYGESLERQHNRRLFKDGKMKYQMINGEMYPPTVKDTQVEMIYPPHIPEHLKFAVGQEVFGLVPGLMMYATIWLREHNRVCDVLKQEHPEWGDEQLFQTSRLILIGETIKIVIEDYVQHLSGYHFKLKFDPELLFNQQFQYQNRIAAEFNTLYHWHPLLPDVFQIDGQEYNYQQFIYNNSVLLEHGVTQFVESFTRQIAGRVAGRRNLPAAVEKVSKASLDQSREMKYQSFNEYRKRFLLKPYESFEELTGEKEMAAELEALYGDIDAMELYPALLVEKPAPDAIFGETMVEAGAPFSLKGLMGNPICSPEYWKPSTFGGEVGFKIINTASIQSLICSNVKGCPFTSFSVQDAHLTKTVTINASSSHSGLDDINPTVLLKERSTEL
# Method in brief: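 Ovine placental enzyme, cell-free; chemical added, 0.66 h, absorbance (colorimetric). Screen 25 uM in duplicate; ≥threshold hits titrated, top 50 uM. Inhibition = signal loss vs DMSO.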
# [9] = IUF_NPC1b_proliferation_BrdU_72hr: Leibniz Research Institute for Environmental Medicine (IUF) 72-hour Neural Progenitor Cell Bromodeoxyuridine (BrdU) Proliferation Assay (NPC1b) (AID 2284207; active = hit-call score of the fitted dose curve at least 0.9, where 1 is the maximum; inactive = score below 0.9)
# Method in brief: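 Human fetal cortex-derived (GW 16-19) neural progenitor spheres, 0.25-0.35 mm, one per well in EGF/FGF proliferation medium, exposed to compound for 72 h at 37C, pH 7.2-7.6. BrdU incorporation over the final 16 h read by luminescence ELISA, relative to DMSO.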
# [10] = molecular target: chimpanzee Androgen Receptor (AR), AR (gene 747460) (UniProt O97775); experiment: NVS_NR_cAR: NovaScreen (NVS) Nuclear Receptor Binding Assay for chimpanzee Androgen Receptor (AR) (AID 2283346);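 note: radioligand displacement from AR measured by scintillation counting in a cell-free assay; a loss of bound radioligand signal versus DMSO counts as binding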
# Chain of chimpanzee Androgen Receptor (AR), AR (gene 747460) (O97775 whole entry, looked up): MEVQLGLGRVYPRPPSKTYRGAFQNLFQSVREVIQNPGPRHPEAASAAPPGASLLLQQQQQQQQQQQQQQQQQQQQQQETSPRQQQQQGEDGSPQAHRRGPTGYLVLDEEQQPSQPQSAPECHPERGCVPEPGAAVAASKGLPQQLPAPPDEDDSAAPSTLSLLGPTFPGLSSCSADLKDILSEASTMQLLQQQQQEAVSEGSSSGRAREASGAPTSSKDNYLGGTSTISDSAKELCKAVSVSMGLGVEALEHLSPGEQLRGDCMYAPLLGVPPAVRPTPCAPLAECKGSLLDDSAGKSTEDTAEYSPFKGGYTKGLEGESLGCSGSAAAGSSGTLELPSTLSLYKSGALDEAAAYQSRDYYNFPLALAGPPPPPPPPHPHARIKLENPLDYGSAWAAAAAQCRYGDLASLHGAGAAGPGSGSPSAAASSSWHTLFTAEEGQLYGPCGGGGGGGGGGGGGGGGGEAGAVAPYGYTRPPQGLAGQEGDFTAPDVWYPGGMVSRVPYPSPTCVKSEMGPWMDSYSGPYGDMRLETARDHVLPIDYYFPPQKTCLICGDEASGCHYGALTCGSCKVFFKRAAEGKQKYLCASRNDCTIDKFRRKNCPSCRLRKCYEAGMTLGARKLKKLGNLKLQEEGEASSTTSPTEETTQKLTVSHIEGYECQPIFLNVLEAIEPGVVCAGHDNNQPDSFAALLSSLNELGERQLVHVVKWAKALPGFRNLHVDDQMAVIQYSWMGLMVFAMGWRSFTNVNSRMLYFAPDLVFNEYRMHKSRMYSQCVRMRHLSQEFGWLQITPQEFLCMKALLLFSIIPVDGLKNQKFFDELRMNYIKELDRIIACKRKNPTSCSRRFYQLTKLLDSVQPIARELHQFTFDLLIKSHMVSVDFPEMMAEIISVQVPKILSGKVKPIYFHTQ
# Method in brief: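 Cell-free competition binding with insect-cell (Sf9/Sf21) extracted chimpanzee AR; scintillation signal from lysate at 72 h. Screened in duplicate at 25 uM, then concentration-response for actives; fitting relative to DMSO.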
# [11] = molecular target: PGR (gene 5241) (UniProt P06401); experiment: NVS_NR_hPR: NovaScreen (NVS) Nuclear Receptor Binding Assay for human Progestron Receptor (PR) (AID 2283360);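 note: active means loss of bound radioligand signal versus DMSO baseline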
# Chain of PGR (gene 5241) (P06401 whole entry, looked up): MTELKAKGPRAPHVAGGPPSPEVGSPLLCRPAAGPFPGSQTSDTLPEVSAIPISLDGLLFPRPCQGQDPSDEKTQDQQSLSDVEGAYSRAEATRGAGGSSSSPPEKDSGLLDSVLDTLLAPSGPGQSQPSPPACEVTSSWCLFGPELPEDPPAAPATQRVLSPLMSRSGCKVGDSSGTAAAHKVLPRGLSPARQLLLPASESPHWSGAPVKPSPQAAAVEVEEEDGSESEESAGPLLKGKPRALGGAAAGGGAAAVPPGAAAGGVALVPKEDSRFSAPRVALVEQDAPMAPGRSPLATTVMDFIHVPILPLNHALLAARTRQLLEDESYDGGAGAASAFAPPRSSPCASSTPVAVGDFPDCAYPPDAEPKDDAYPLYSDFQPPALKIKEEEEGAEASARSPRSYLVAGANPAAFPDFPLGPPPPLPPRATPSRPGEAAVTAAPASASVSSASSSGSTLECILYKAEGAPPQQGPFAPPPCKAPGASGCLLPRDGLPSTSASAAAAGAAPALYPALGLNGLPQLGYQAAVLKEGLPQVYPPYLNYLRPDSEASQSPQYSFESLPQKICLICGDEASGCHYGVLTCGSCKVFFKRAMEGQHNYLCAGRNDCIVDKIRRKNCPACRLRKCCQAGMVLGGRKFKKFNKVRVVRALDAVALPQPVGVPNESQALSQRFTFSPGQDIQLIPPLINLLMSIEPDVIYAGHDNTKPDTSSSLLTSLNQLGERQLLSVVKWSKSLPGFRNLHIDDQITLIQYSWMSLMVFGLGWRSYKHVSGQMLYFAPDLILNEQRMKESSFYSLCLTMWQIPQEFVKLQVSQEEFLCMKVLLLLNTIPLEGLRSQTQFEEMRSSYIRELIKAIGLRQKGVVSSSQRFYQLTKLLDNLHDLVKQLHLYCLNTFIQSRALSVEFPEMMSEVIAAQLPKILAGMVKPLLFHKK
# Method in brief: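 T47D lysate; tritiated or iodinated radioligand; scintillation count at 18 h. DMSO = negative control/baseline. Primary: 25 uM, duplicate. Secondary: concentration series for actives.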
smiles,measurement,setting,value
N#CCCCCC#N,outcome,[1],inactive
same,outcome,[2],inactive
same,outcome,[3],inactive
same,outcome,[4],inactive
same,outcome,[5],inactive
same,outcome,[6],inactive
CCC(=O)c1ccc(Cl)cc1,outcome,[7],inactive
CNC(=N[N+](=O)[O-])NCC1CCOC1 (stereo not given),outcome,[8],inactive
same,outcome,[9],inactive
Nc1ccc(Cl)c(Cl)c1,AC50,[10],25 µM (active)
O=CNC(N1CCN(C(NC=O)C(Cl)(Cl)Cl)CC1)C(Cl)(Cl)Cl (stereo not given),outcome,[8],inactive
ClC1=C(Cl)[C@]2(Cl)[C@@H]3[C@@H](Cl)[C@H](Cl)C[C@@H]3[C@@]1(Cl)C2(Cl)Cl,outcome,[11],inactive
C[C@]12CC[C@H](O)C[C@H]1CC[C@@H]1[C@@H]2C[C@@H](O)[C@]2(C)[C@@H](C3=CC(=O)OC3)CC[C@]12O,outcome,[11],inactive
CC(C)CCCCCCCOP(=O)(Oc1ccccc1)Oc1ccccc1,outcome,[9],inactive
O=C(CCl)c1ccccc1,outcome,[1],inactive
same,outcome,[2],inactive
same,outcome,[3],inactive
same,outcome,[4],inactive
same,outcome,[5],inactive
same,AC50,[6],1.45 µM (active)
